Screens: PubChem, National Center for Advancing Translational Sciences (NCATS)
IL1B secr inh: qHTS for Inhibitors of Inflammasome Signaling: IL-1-beta AlphaLISA Primary Screen; activity change, % at 57.5 µM; THP-1 LPS/ATP IL-1B secretion, AlphaLISA, 16 h; hits give low values; actives 4.7% (n = 360,000); AID 743279, 2014; in the data active = activity change below about -50%; inconclusive = mostly about -30% to -49%; also: % is scaled to controls: 0 for no effect and ±100 for the full control effect
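Secreted IL-1B measured by AlphaLISA bead assay after 16 h compound exposure of THP-1 cells; compounds (final up to 57.5 uM) added 1 h before LPS (250 ng/mL) and ATP (1.25 mM) stimulation; lower signal means less secretion.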
BCR signal inh: qHTS Assay to Find Inhibitors of Chronic Active B-Cell Receptor Signaling; Potency, µM (top dose mostly 46.1 µM), without a hit: top-dose activity change, negative = inhibition, most hits filed as inhibitors; ABC-DLBCL IkBa-CBG/CBR reporter, luminescence ratio, 4 h; AID 493014, 2011; actives 0.05% (n = 340,000); active = well fitted inhibition curve with a large enough effect in the signal ratio, with a control signal flat, not every such curve was filed as active; inconclusive = small, poorly fitted or top-dose-only effect, or effect the other way, or a change in a side signal; the % refers to the signal ratio;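 also: potency is read from the fitted curve at half-maximal effect; plate controls were basal doxycycline-induced cells for no effect and cells given 10 µM MG132 for full effect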
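Doxycycline induced both beetle luciferases in TMD8 lymphoma cells; IKK-driven degradation limits the IkappaBalpha-fused green signal, while red luminescence normalises for cell number and nonspecific effects. Compounds tested up to 46 uM, 4 hrs.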
SW480 rerep: A quantitative high throughput screen for small molecules that induce DNA re-replication in SW480 colon adenocarcinoma cells; SW480 DNA re-replication, Hoechst DNA content imaging, 48 h; Potency, µM (titrated, usually from 46.1 µM), without a hit: at the highest dose re-replication activation, usual class: activators; AID 624297, 2012; actives 1.8% (n = 340,000); also: potency is read from the fitted curve at half-maximal effect; % of control where 0% means no effect; nearly all actives have a fitted effect of over 55% in size
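DNA re-replication was detected as more nuclei of elevated Hoechst intensity after 48 hr exposure to compound (23 nL pinned per well of 250 cells).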
MCF10A rereplic: A quantitative high throughput screen for small molecules that induce DNA re-replication in MCF 10a normal breast cells. Potency, µM (top dose mostly 46.1 µM), inactives show top-dose activity, positive = re-replication, most hits filed as activators. actives 2.9% (n = 350,000). MCF 10A DNA re-replication, Hoechst nuclear intensity, 48 h; also: potency is read from the fitted curve at half-maximal effect; % of control where 0% means no effect; nearly all actives have a fitted effect of over 50% in size
DT40 TDP1 CPT: qHTS for Inhibitors of human tyrosyl-DNA phosphodiesterase 1 (TDP1): qHTS in cells in presence of CPT; chicken DT40 Tdp1-/-;hTDP1 cells + 20 nM CPT, ATP luminescence, 48 h; Potency, µM (top dose mostly 46.2 µM), without a hit: top-dose activity change, negative = growth inhibition, usual class: inhibitors; actives 12% (n = 420,000); also: potency is read from the fitted curve at half-maximal effect; % is scaled to controls: 0 for no effect and ±100 for the full control effect; nearly all actives have a fitted effect of over 55% in size
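Chicken DT40 Tdp1-/- cells stably complemented with human TDP1 were seeded at 400 cells/well in medium containing 20 nM camptothecin, exposed to pin-transferred compounds, and grown at 37 °C for at least 48 hr. Viability was read as ATP luminescence.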
DT40 TDP1 no CPT: qHTS for Inhibitors of human tyrosyl-DNA phosphodiesterase 1 (TDP1): qHTS in cells in absence of CPT | DT40 Tdp1-/- hTDP1 cells, no CPT, ATP luminescence, 48 h | Potency, µM (doses to about 46.2 µM), inactives show at the top dose activity change, negative = growth inhibition, actives largely listed as inhibitors | actives 15% (n = 420,000) | AID 686978, 2013; also: potency is read from the fitted curve at half-maximal effect; % is scaled to controls: 0 for no effect and ±100 for the full control effect; nearly all actives have a fitted effect of over 55% in size
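Growth of hTDP1-complemented DT40 Tdp1-knockout cells is measured by ATP luminescence after at least 48 hr compound exposure at 37 °C, with DMSO substituting for the 20 nM CPT used in the parallel screen.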
Active calls of the source: *; ? = inconclusive; / = no result given; ! = not active in a repeat; [ ] = remark or other dose. Only some compounds are listed: those with a hit (about 19% of all), similar ones and a draw of the others. Unless noted, calls follow the shape of the dose curve; as a rule, active = well fitted curve in the direction sought with a large enough effect; inconclusive = small, poorly fitted or top-dose-only effect, or another doubt; inactive = no such curve, though single readings can be large; an effect the other way counts as inactive or inconclusive.

SMILES	IL1B secr inh	BCR signal inh	SW480 rerep	MCF10A rereplic	DT40 TDP1 CPT	DT40 TDP1 no CPT
CCN(C(=O)COC(=O)Cc1ccccc1)c1c(N)n(Cc2ccccc2)c(=O)[nH]c1=O	2	1%	-3%	15%	13%	1%
COc1ccc(-n2c(-c3ccccc3F)nc3ccccc3c2=O)cc1	13	/	/	/	?	21µM*
Cc1c(C(=O)Nc2ccccc2)c2cc(O)ccc2n1Cc1ccccc1	-28	7%	7%	?	?	?
O=C(NC(C(Cl)Cl)N1CCOCC1)c1ccccc1 (configuration not stated)	-9	-8%	-4%	10%	-18%	17%
COc1ccc(-n2nnnc2C(c2cccs2)N2CCC3(CC2)C(=O)NCN3c2ccccc2)cc1 (configuration not stated)	-57*	/	/	/	?	16µM*
C[C@]12CC[C@H](O)C[C@H]1CC[C@@H]1[C@@H]2CC[C@]2(C)[C@@H](C3=CC(=O)OC3)CC[C@]12O	?	?	?	?	?	12µM*
O=C1CC(c2ccc(F)cc2)c2c(c3ccccc3oc2=O)O1 (configuration not stated)	/	/	/	/	-8%	-5%
C[C@@H](C(=O)OC1C[C@H]2CC[C@@H](C1)N2C)c1ccc(Br)cc1 (some centres not stated)	/	/	/	/	30µM*	27µM*
Nc1c(Cl)cc([N+](=O)[O-])cc1Cl	-27	?	-2%	0%	16%	3%
O=C1/C(=C\c2ccccc2)C2OCC=C3CN4CCC56c7ccccc7N1C5C2C3CC46 (configuration not stated)	-4	-1%	-4%	0%	21µM*	?
CN1CCN(Cc2ccccc2Sc2ccccc2)CC1	-80*	-3%	?	?	?	?
O=[N+]([O-])c1cc(F)c(N2CCCC2)cc1N1CCNCC1	/	-1%	/	/	/	/
C[C@@H]1O[C@@H](O[C@H]2C[C@@H](O)[C@]3(CO)[C@@H]4C(CC[C@]3(O)C2)[C@@]2(O)CC[C@H](C3COC(=O)C3)[C@@]2(C)C[C@H]4O)[C@H](O)[C@H](O)[C@H]1O (some centres not stated)	-65*	?	?	-44%	-3%	?
COC(=O)C1=C(c2ccc3ccccc3c2)C[C@@H]2CC[C@H]1N2C(=O)N1CCCCC1	17	0%	?	?	2.3µM*	1.8µM*
O=C(C1CCCN(S(=O)(=O)c2cccc3nsnc23)C1)N1CCC2(CC1)OCCO2 (configuration not stated)	15	?	2%	-2%	-9%	-8%
c1ccc(CCNCc2cccs2)cc1	0	1%	-29%	-3%	-15%	-3%
O=c1[nH]c(=O)n(Cc2ccco2)c(O)c1C=NCCCn1ccnc1	0	?	-6%	-3%	-6%	3%
NC(=O)Cn1cc(C(=O)c2ccccc2)c2ccccc21	2	-1%	1%	0%	20%	0%
COc1ccc(-c2nnc3sc(C4CCCCC4)nn23)cc1OC	?	2%	-8%	-183%[0.0737 µM]	18µM*	15µM*
Cc1ccc(OCC(=O)N2CCN(C3CCC(c4ccccc4)CC3)CC2)cc1 (configuration not stated)	-8	-2%	-2%	13µM*	?	?
COc1cc(OC)c(OC)cc1CN1CCN(C(=O)Cc2ccccc2)CC1	0	0%	-53%	10%	-3%	8%
COC(=O)C1=C(c2ccc3ccccc3c2)C[C@@H]2CC[C@H]1N2C(=O)N1CCOCC1	14	0%	0%	?	?	5.8µM*
Oc1cc(Cl)cc(Cl)c1Cl	-12	16%	-39%	?	?	-3%
Cc1ccc(NC(=O)c2cc(-c3cc(Cl)ccc3C)n[nH]2)cc1NS(C)(=O)=O	-14	/	/	/	23µM*	?
CCC(=O)N1N=C(c2c(O)n(C)c(=O)n(C)c2=O)CC1c1ccccc1 (configuration not stated)	250	?	?	12%	3.7µM*	4.1µM*
SMILES	IL1B secr inh	BCR signal inh	SW480 rerep	MCF10A rereplic	DT40 TDP1 CPT	DT40 TDP1 no CPT
COc1cc2c(cc1OC)C(C1c3cc4c(cc3CCN1C)OCO4)OC2=O (configuration not stated)	1	-4%	3%	-2%	1%	5%
O=C(NN=Cc1ccc(N(CCCl)CCCl)cc1)c1cccnc1	-1	/	?	20%	7.3µM*	9.2µM*
CCOC(=O)c1oc2ccc(S(=O)(=O)n3nc(-c4ccc(Cl)cc4)cc3N)cc2c1C	0	-8%	10%	?	23µM*	12µM*
CCC1C(=O)OC[C@H]1Cc1cncn1C (some centres not stated)	/	/	/	/	5%	-6%
CCCCOc1ccc(Cn2c(=O)oc3ccccc32)cc1	18	3%	7%	?	?	?
CN1C(=O)/C(=C\c2ccc(N3CCCCCC3)cc2)C(=O)NC1=S	-7	7%	2%	-1%	?	?
Cc1cccc(NP(C)(=O)c2nc3c(s2)CCCC3)c1 (configuration not stated)	13	4%	2%	1%	-2%	-26%
Cc1cccc(C)c1-n1nnnc1C(c1cccs1)N1CCC(n2c(=O)[nH]c3ccccc32)CC1 (configuration not stated)	0	/	/	/	?	21µM*
C[C@H](CN1CCOCC1)C(C(=O)N1CCCC1)(c1ccccc1)c1ccccc1	/	/	/	/	?	42µM*
Cc1ccc(S(=O)(=O)c2nc(-c3ccccc3Cl)oc2N(C)C2CCN(C)CC2)cc1	0	?	?	?	?	?
COC(=O)C1=C(c2ccc3ccccc3c2)C[C@@H]2CC[C@H]1N2C(=O)N1CCCC1	-8	?	?	-9%	2.9µM*	3.3µM*
CCN1CCN(c2cc(N3CCCC3)c([N+](=O)[O-])cc2F)CC1	-7	6%	38%	2%	?	29µM*
COc1ccc(C(=O)C2CCCN(C3CSCCSC3)C2)c(OC)c1 (configuration not stated)	-6	-1%	?	17%	?	23µM*
O=C(Cn1ncc2c3ccccc3n(Cc3ccc(F)cc3)c2c1=O)N1CCC2(CC1)OCCO2	-13	?	4%	21%	3.3µM*	3.3µM*
O=C(CCn1c(=O)oc2ccc(Cl)cc21)N1CCN(c2ccccc2)CC1	-8	?	?	-4%	-27%	-16%
C#C[C@]1(O)CC[C@H]2[C@@H]3CCC4=Cc5nc6nc7ccccc7n6cc5C[C@]4(C)[C@H]3CC[C@@]21C	-25	?	7.9µM*	?	?	12µM*
Cc1cc(-c2nc3ncccc3o2)ccc1NC(=O)c1ccccc1Br	/	/	/	/	-16%	?
CCCc1cc(=O)oc2c3c(cc(OCC(=O)N4CCC[C@H]4C(=O)O)c12)OC(C)(C)CC3	-6	0%	-4%	-26%	-1%	0%
